Reference: PubChem BioAssay (Tox21)
Inconclusive results are not listed. Activity calls are given as the source filed them. Calls follow the shape of the full dose curve.

Biological target: Muscarinic acetylcholine receptor M1 (Homo sapiens) (UniProt P11229)
Assay: Cholinergic receptor muscarinic 1 (CHRM1) small molecule antagonists, cell-based qHTS assay (AID 1963588); also: nearly all actives have a fitted effect of over 40% in size
Settings: CHRM1-CHO antagonist mode, calcium flux fluorescence; series mostly up to 61.5 µM; activity, negative = inhibition: at the top concentration
Source text: National Center for Advancing Translational Sciences [NCATS]
Division of Preclinical Innovation [DPI]
U.S. Environmental Protection Agency [EPA]
National Institutes of Environmental Health Sciences [NIEHS]
National Toxicology Program [NTP]
U.S. Food and Drug Administration [FDA]
The CHRM1 is a muscarinic receptor. This receptor plays a crucial role in learning and memory processes and has long been identified as a promising therapeutic target for the improvement of cognitive decline in Alzheimer's disease (AD). The CHRM1-CHO cell line stably expressing human muscarinic acetylcholine receptor M1 (CHRM1) can be used for screening agonists and antagonists of interactions between CHRM1 and its ligands. The CHRM1-CHO Calcium Flux Assay is a homogeneous fluorescence-based assay for detecting the intracellular calcium level using FDSS kinetic plate reader system.
Tox21 Assay Protocol Summary:
CHRM1-CHO cells were dispensed at 1000 cells/3uL/well in 1536-well black-clear bottom plates using a Multidrop Dispenser. After the assay plates were incubated at a 37 C/5% CO2 incubator for 18 h, 3 uL of Dye Loading Buffer was transferred to the assay plate by a Flying Reagent Dispenser. The assay plates were incubated at 37 C for 1h. For antagonist mode, 23 nL of compounds dissolved in DMSO, positive controls or DMSO only was transferred to the assay plate by a pin tool. After 5 min incubation at room temperature, 1.5 uL of acetylcholine at 50nM was added to each well. The fluorescence intensity in the plates was measured using FDSS 7000EX kinetic plate reader for 3 min at 1 sec intervals. Each test compound was measured at 15 concentrations in three independent runs.
% is scaled to controls: 0 for no effect and ±100 for the full control effect; potency is read from the fitted curve at half-maximal effect.

Chain of Muscarinic acetylcholine receptor M1 (Homo sapiens) (P11229 whole entry, looked up): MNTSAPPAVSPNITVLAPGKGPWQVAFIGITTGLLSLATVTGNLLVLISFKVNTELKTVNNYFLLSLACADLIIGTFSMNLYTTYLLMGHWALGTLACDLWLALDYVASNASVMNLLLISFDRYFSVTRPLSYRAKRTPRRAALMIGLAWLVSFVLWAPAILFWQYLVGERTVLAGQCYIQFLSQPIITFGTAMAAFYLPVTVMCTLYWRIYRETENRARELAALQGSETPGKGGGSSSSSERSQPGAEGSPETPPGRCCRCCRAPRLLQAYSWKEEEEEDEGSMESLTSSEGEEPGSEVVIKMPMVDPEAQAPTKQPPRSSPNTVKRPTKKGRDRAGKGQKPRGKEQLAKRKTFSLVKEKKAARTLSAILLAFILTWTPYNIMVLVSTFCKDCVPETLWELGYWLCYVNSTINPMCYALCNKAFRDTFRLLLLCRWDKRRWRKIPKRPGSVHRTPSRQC

SMILES | activity, negative = inhibition | Potency
O=C(O)c1ccc2cc(C(=O)O)ccc2c1 | -1.31% (inactive) | 
CO[C@]12C[C@@H](COC(=O)c3cncc(Br)c3)CN(C)[C@@H]1Cc1cn(C)c3cccc2c13 |  | 8.18 µM (active)
C=CCCCCCCCCCCCCCC | -25.1% [at 12.6 µM] (inactive) | 
CCCCCCCCCCC[C@@H](C[C@@H]1OC(=O)[C@H]1CCCCCC)OC(=O)[C@H](CC(C)C)NC=O | -3.77% [at 28.3 µM] (inactive) | 
C=CCOC(=O)COCCC(C)C | 10.5% (inactive) | 
CCc1oc2ccccc2c1C(=O)c1cc(I)c(O)c(I)c1 | -31.7% [at 28.3 µM] (inactive) | 
NNC(=O)OCc1ccccc1 | -16.5% (inactive) | 
CN1CC(=O)N2[C@H](c3ccc4c(c3)OCO4)c3[nH]c4ccccc4c3C[C@@H]2C1=O | -13% [at 28.3 µM] (inactive) | 
C=C1C(C)(C)[C@@]2(Cl)C(Cl)[C@]1(Cl)C(Cl)(Cl)C2(Cl)Cl (stereo not given in full) | 10.3% (inactive) | 
CCCCCCOc1ccc(O)cc1 | 5.58% (inactive) | 
CCCCCC(C)O (stereo not given) | -0.55% (inactive) | 
COP(=O)(OC)OC(c1ccc(Cl)cc1)P(=O)(OC)OC (stereo not given) | 21.1% [at 28.3 µM] (inactive) | 
CC(C)(c1ccccc1)c1ccccc1 |  | 1.1 µM (active)
O=S(=O)(Oc1ccc(Cl)cc1)c1ccccc1 |  | 11.9 µM (active)
C#C[C@]1(O)CC[C@H]2[C@@H]3CCc4cc(OC5CCCC5)ccc4[C@H]3CC[C@@]21C | -38.7% [at 28.3 µM] (inactive) | 
S=C(S)NCCNC(=S)S | -12.8% (inactive) | 
CCCCc1ccc2nc(NC(=O)OC)[nH]c2c1 | 15.4% [at 28.3 µM] (inactive) | 
Oc1ccc2c(c1)-c1ccccc1C2 | 4.61% (inactive) | 
CCCCCC | 27.6% (inactive) | 
O=C(Nc1cccc([N+](=O)[O-])c1)c1cc2ccccc2cc1O | 3.51% (inactive) | 

SMILES | activity, negative = inhibition | Potency
C[C@]12CC[C@H]3C(=CCc4cc(O)ccc43)[C@@H]1CCC2=O | 6.36% (inactive) | 
CCCCN(CCCC)c1ccc(C(=O)c2ccccc2C(=O)O)c(O)c1 | 6.29% (inactive) | 
Cc1cc([N+](=O)[O-])ccc1N | 11.9% (inactive) | 
O=c1oc2cc(O)ccc2c2oc3cc(O)ccc3c12 | -3.54% (inactive) | 
Cc1c(C(=O)O)c(O)cc2c1C(=O)c1c(O)c([C@@H]3O[C@H](CO)[C@@H](O)[C@H](O)[C@H]3O)c(O)c(O)c1C2=O |  | inactive
CCc1cccc(N(C)C(N)=Nc2cccc3ccccc23)c1 | 5.27% [at 28.3 µM] (inactive) | 
CCN(CC)c1ccc2c(-c3ccccc3C(=O)O)c3ccc(=[N+](CC)CC)cc-3oc2c1 | 30.5% (inactive) | 
CCN1CCN(C(=O)N[C@@H](C(=O)N[C@@H]2C(=O)N3C(C(=O)O)=C(CSc4nnnn4C)CS[C@H]23)c2ccc(O)cc2)C(=O)C1=O | -3.91% [at 28.3 µM] (inactive) | 
O=CO | 7.62% [at 5.58 µM] (inactive) | 
O=[N+]([O-])c1ccc(O)cc1 |  | inactive
O=C(Cl)c1cc(C(=O)Cl)cc(C(=O)Cl)c1 | 3.88% (inactive) | 
CC(Cc1ccccc1)(NC(=O)CN)c1ccccc1 (stereo not given) | 9.68% [at 28.3 µM] (inactive) | 
C=C[C@](C)(O)CC[C@@H]1[C@@]2(C)CCCC(C)(C)[C@@H]2CC[C@@]1(C)O | 10.7% (inactive) | 
OCCOc1cccc(OCCO)c1 | 1.23% (inactive) | 
O/N=C/C=N/O | 10.1% (inactive) | 
COC(=O)C1=C(C)NC(C)=C(C(=O)OCC(C)=O)C1c1ccccc1[N+](=O)[O-] (stereo not given) | 16.2% [at 28.3 µM] (inactive) | 
CC/C(=C(\c1ccc(O)cc1)c1ccc(OCCN(C)C)cc1)c1ccccc1 | -8.74% (inactive) | 
CC1(CO)CN(c2ccccc2)NC1=O (stereo not given) | -2.76% (inactive) | 
O=C1c2c(O)ccc([N+](=O)[O-])c2C(=O)c2c([N+](=O)[O-])ccc(O)c21 | -19% (inactive) | 
CCC(C)c1cc(C(C)(C)C)c(O)c(C(C)(C)C)c1 (stereo not given) | -0.119% (inactive) | 
